Screening data (PubChem BioAssay)
Shown are actives, neighbours in structure and some others; about 5.8% of the full set was active somewhere.
PINK1 modulator – changes PINK1 expression. PINK1 immunofluorescence, high-content cytometry, 24 h. Potency, µM (series often up to 76.6 µM), for the others: top-dose activation (PINK1 increase), usual class: activators. actives 0.2% (n = 410,000). AID 624263; active means well fitted activation curve with a large enough effect; inconclusive means small, poorly fitted or top-dose-only effect; cell line not stated here; further: % of control where 0% means no effect; nearly all actives have a fitted effect of over 65% in size
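PINK1 protein level read as immunofluorescence by microplate cytometer in a fixed, stained stable cell line after 24 h exposure to five compound concentrations, with CCCP as control.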
KB-V1 MDR tox – kills drug-selected multidrug resistant KB-V1 cells; Potency, µM (doses to about 46.1 µM), most hits filed as cytotoxic; actives 3.4% (n = 400,000); KB-V1 MDR cells viability, CellTiter-Glo, 72 h; further: on the % scale 0 is the no-effect control and ±100 the full control effect; nearly all actives have a fitted effect of over 60% in size
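Drug-selected KB-V1 cells, grown in DMEM lacking phenol red with 10% FBS, receive compound titrations; after three days at 37 degrees C, surviving cell ATP is quantified by CellTiter-Glo luminescence and responses normalized and curve-fitted.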
SW480 rereplic – DNA re-replication induction in SW480 cells. SW480 DNA re-replication, Hoechst DNA content imaging, 48 h. Potency, µM (top dose mostly 46.1 µM), for inactives: at the top dose re-replication activation, actives largely listed as activators. actives 1.8% (n = 340,000); further: % of control where 0% means no effect; nearly all actives have a fitted effect of over 55% in size
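Hoechst fluorescence of nuclei (405 nm excitation, 500-530 nm emission) measured by plate-scanning imager after 48 hr compound exposure at 37 C; re-replication scored as increased number of nuclei with elevated intensity.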
KB-3-1 tox – KB-3-1 parental cell cytotoxicity; KB-3-1 viability, CellTiter-Glo ATP luminescence, 72 h; Potency, µM (highest dose often 46.1 µM), hits mostly cytotoxic; actives 1.4% (n = 400,000); further: on the % scale 0 is the no-effect control and ±100 the full control effect; nearly all actives have a fitted effect of over 60% in size
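KB-3-1 cells, DMEM (no phenol red) + 10% FBS; compound by pin transfer, 72 h, 37 °C. Readout: CellTiter-Glo luminescence after 10 min. Data normalized, curve-fitted.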
ALOX12 inh – blocks human arachidonate 12S-lipoxygenase; P18054; purified 12hLO, xylenol orange hydroperoxide absorbance; Potency, µM (top dose mostly 108 µM), for inactives: at the top dose activity change, negative = inhibition, usual class: inhibitors; actives 1.1% (n = 580,000); AID 1671190; further: on the % scale 0 is the no-effect control and ±100 the full control effect
Target sequence (P18054 whole entry, looked up): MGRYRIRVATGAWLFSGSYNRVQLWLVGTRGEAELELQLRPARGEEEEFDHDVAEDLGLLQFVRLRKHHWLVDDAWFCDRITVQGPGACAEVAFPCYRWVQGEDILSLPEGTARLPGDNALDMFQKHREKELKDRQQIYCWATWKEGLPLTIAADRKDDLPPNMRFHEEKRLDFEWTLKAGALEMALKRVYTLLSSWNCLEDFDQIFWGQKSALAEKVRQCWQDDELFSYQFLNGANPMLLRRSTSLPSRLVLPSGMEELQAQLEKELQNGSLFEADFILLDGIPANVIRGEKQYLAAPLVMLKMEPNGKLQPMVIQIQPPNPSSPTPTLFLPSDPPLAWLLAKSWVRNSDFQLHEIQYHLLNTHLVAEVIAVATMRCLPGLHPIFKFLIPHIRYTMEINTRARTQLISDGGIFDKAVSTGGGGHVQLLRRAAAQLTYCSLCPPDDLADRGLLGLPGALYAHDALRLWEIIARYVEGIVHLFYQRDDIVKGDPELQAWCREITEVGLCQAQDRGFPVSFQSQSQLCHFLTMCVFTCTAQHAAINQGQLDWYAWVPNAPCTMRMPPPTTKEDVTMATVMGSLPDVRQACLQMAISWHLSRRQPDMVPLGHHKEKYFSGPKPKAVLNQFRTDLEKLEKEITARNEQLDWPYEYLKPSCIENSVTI
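Hydroperoxide product was detected by ferrous iron/xylenol orange as the 573 to 405 nm absorbance ratio. Arachidonic acid at 40 uM (final) was turned over for 30 min at room temperature by 150 nM human 12hLO, pH 7.0 Hepes buffer, after 15 min compound preincubation.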
MCF10A rerep – DNA re-replication induction in MCF 10a cells; MCF 10A DNA re-replication, Hoechst nuclear intensity, 48 h; Potency, µM (titrated, usually from 46.1 µM), inactives show at the top dose activity, positive = re-replication, hits mostly activators; AID 624296; actives 2.9% (n = 350,000); further: % of control where 0% means no effect; nearly all actives have a fitted effect of over 50% in size
* hit, by the source's call; i = inactive; ? = inconclusive; / = no result shown; ! = not confirmed by another sample; [ ] = dose if it differs, or a comment. Unless noted, the call rests on the fitted dose curve; in most records, active means well fitted curve in the direction sought with a large enough effect; inconclusive means small, poorly fitted or top-dose-only effect, or another doubt; inactive means no such curve, though single readings can be large; an effect the other way counts as inactive or inconclusive. Potency means the concentration at half of the fitted maximal effect.

SMILES | PINK1 modulator | KB-V1 MDR tox | SW480 rereplic | KB-3-1 tox | ALOX12 inh | MCF10A rerep
Oc1ccc(-c2nc(-c3cc4ccccc4o3)cs2)cc1 | / | / | / | / | 11µM* | /
Cc1cc(C)cc(NC(=O)CSc2nc3c(c(=O)[nH]2)CN(Cc2ccc(F)cc2)CC3)c1 | -1% | 21µM*! | -4% | i | 0% | 3%
CCOc1cc(/C=C2\N=C(C)OC2=O)cc(Br)c1OCC(=O)OC | 1%[38.3 µM] | i | 12µM* | i | 0% | 9.2µM*
CCOc1ccc(NC(=O)c2nn(-c3cc(OC)cc(OC)c3)c(=O)c3ccccc23)cc1 | / | / | / | / | -1% | /
COc1cc2c3nnc(-c4ccc(F)cc4)c-3cn(Cc3ccc(C)cc3)c2cc1OC | ? | i | 1% | ? | -21% | ?
CCOCCCNC(=O)c1c(N)n(-c2ccc3c(c2)OCO3)c2nc3ccccc3nc12 | 4% | i | 9.2µM* | i | 0% | 23µM*
CC(C)C[C@H](NC(=O)[C@@H](Cc1c[nH]c2ccccc12)NC(=O)[C@@H](Cc1ccc(O)cc1)NC(=O)[C@@H](CO)NC(=O)[C@@H](Cc1c[nH]c2ccccc12)NC(=O)C(Cc1cnc[nH]1)NC(=O)C1CCC(=O)N1)C(=O)N[C@@H](CCCN=C(N)N)C(=O)N1CCC[C@@H]1C(=O)NCC(N)=O (some centres undefined) | / | / | -2% | / | / | -3%
COC(=O)c1ccc(CSc2nnc(Nc3ccc(OC)cc3)s2)o1 | -1% | i | 3% | i | 0% | 16%
Cc1c2n(c3ccccc13)CC/C2=N\O | -1% | 5.2µM* | 1% | ? | 14% | 1%
CC(=O)/C(=C/N(C)C)C(=O)Nc1ccc(Cl)cc1Cl | 4% | i | ? | i | ? | 18µM*
Cc1ccc(S(=O)(=O)Nc2nc3ccccc3nc2Nc2ccc3c(c2)OCCO3)c(C)c1 | / | / | / | / | 51% | /
COc1nc(C(=O)NC2(c3ccccc3)CCC2)cc2ccccc12 | / | / | / | / | -12% | /
Cc1ccc(-c2nnc(SCC(=O)N/N=C/c3c(C)nn(-c4ccccc4)c3C)n2-c2ccccc2)cc1 | 0% | 15µM* | ? | ? | 25% | ?
Cc1ccc(S(=O)(=O)NCCO)c2ccccc12 | / | / | / | / | -18% | /
Cc1ccc(NC(=O)COc2ncnc3ccccc23)c([N+](=O)[O-])c1 | / | / | / | / | -2% | /
S=P(N1CC1)(N1CC1)N1CC1 | -1% | i | 2.1µM* | i | -22% | ?
O=C(CCn1nc(-c2ccc(Cl)cc2)c2ccccc2c1=O)Nc1ccc(F)cc1 | / | / | / | / | -21% | /
Cc1ccc(C)c(N2CCN(C(=O)C3CCN(c4nc5ccc(C)cc5[nH]4)CC3)CC2)c1 | -1% | i | / | i | ? | /
O=C(Nc1ccc(S(=O)(=O)N2CCCC2)cc1)c1ccc([N+](=O)[O-])o1 | 2% | ? | 0.73µM* | ? | / | 1.8µM*
OC(c1cc(-c2ccc(C(F)(F)F)cc2)nc(C(F)(F)F)c1)C1CCCCN1 (centres undefined) | -1% | i | ? | i | ? | 23µM*
COC(=O)c1c(NC(=O)COc2ncnc3ccccc23)sc(C)c1C | 1% | 15µM* | -6% | i | -15% | -3%
Cc1ncsc1C(=O)NCCc1cccs1 | / | / | / | / | 13% | /
O=C(Nc1ccc(Cc2ccncc2)cc1)c1cccc([N+](=O)[O-])c1 | -1% | ? | -1% | i | -13% | 10%
COCCN1CC(CO)C2(CCN(Cc3cccc(Cl)c3)CC2)C1 (centres undefined) | / | / | / | / | 22% | /
O=C(CSc1ncnc2ccccc12)NCc1ccccc1 | / | / | / | / | -12% | /
SMILES | PINK1 modulator | KB-V1 MDR tox | SW480 rereplic | KB-3-1 tox | ALOX12 inh | MCF10A rerep
CSc1ccccc1NC(=O)CN(C)CC(=O)c1c(C)[nH]c2ccccc12 | 4% | 21µM* | -7% | i | 174% | 3%
O=S(=O)(c1ccc(Br)cc1)N1CCCN(Cc2cccc(F)c2)CC1 | 2% | i | 21µM*! | i | -6% | ?
O=C(COc1cc(O)c2c(=O)cc(-c3ccccc3)oc2c1)NCCOCCO | / | / | / | / | 0% | /
CC(C)CC(=O)N1CCN(C(=O)c2c[nH]c3ccccc23)CC1 | / | / | / | / | 5% | /
CC(C)c1ccc(/C=c2\sc3n(c2=O)C(N)=C(C#N)C(c2ccc(C(C)C)cc2)C=3C(N)=O)cc1 (centres undefined) | 4% | i | ? | ? | 0% | 1.3µM*
Cc1noc(-c2cn(C3CCN(C(=O)c4sccc4C)C3)nn2)n1 (centres undefined) | / | / | / | / | 15% | /
Cc1cccc(CNC(=O)CCCN2C(=O)COc3ccc(C)cc32)c1 | 1% | / | / | / | -11% | /
O=C(NCC(c1cccs1)N1CCOCC1)c1ccc(Br)o1 (centres undefined) | 2% | ? | 8.2µM* | ? | 3% | ?
COc1ccc2c(CCNC(=O)CSc3nc(Cl)nc4nc[nH]c34)c[nH]c2c1 | / | / | / | / | -9% | /
CC(=O)Nc1c2c(nn1-c1ccc(C)cc1C)CSC2 | / | i | -4% | i | -9%[57.4 µM] | -8%
COc1ccc(CN(C(=O)c2ccc(C#N)cc2)C(C)C2CC2)cc1 (centres undefined) | / | / | / | / | -11% | /
O=C(NNC(=S)NC(=O)c1ccc(Br)cc1)c1ccc([N+](=O)[O-])cc1 | 3% | i | -10% | i | 45µM* | 14%
Cc1onc(-c2ccccc2)c1C(=O)NN=Cc1cc(Cl)cc(Cl)c1O | / | / | / | / | 13µM* | /
O=Cc1ccc2ccc3cccnc3c2n1 | 0% | i | 21µM* | i | -6% | ?
CCC(C(=O)NC1CCCC1)N(Cc1ccco1)C(=O)Cn1nnc(-c2ccc(C)cc2)n1 (centres undefined) | 42%[38.3 µM] | i | -2% | i | -20% | 2%
CCCCc1ccc(C(=O)NCc2ccccn2)cc1 | / | / | / | / | 52% | /
Cc1ccc(C[n+]2cc(-c3ccc(Cl)cc3)n3c2CCC3)cc1 | 3% | ? | 2% | 6.5µM* | -1% | 11%
Cn1c(=O)c2c(nc(NC(CO)CO)n2Cc2ccc(Br)cc2)n(C)c1=O | / | / | / | / | 6% | /
CN(C)/C=C/C(=O)c1ccn(S(=O)(=O)c2ccccc2)c1 | -2% | i | -11% | i | 50µM* | ?
Cc1ccc(-n2c(C)nc3c(cnn3-c3ccccc3Cl)c2=O)cc1C | 6% | 21µM* | 3% | ? | -24% | 0%
O=C(NCc1c[nH]c2ncccc12)c1ccccc1 | / | / | / | / | 2%[176 µM] | /
O=S(=O)(Nc1nc(-c2ccco2)c(-c2ccco2)s1)c1ccc(F)cc1F | -1% | i | / | i | 7.9µM* | /
CC(=O)N(C1CC(C)C(C#N)(C#N)C1(C#N)C#N)N(C)C (centres undefined) | 12% | i | 9% | i | -2% | ?
